# An excerpt weighted towards active compounds, which were near 7.3% of everything screened.
# NPC1 prom act: activates the NPC1 promoter | Huh7 NPC1 promoter luciferase reporter, 24 h | Potency, µM (top dose mostly 9.22 µM), for the others: at the top dose activation, hits mostly activators | 320,000 compounds, 2.4% hits; also: % of control where 0% means no effect; nearly all actives have a fitted effect of over 60% in size
#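 Luminescence from an NPC1 promoter-driven luciferase reporter in stably transfected Huh7 cells was measured after 24 h compound treatment at 37 °C, followed by 10 min ambient incubation with luciferase detection reagent.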
# Rab9 prom act: activates the Rab9 promoter. AID 485297. 320,000 compounds, 2.8% hits. Potency, µM (doses to about 9.22 µM), inactives show at the highest dose activation, negative = inhibition, actives largely listed as activators. Huh7 Rab9 promoter-luciferase reporter, luminescence, 24 h; also: % of control where 0% means no effect; nearly all actives have a fitted effect of over 60% in size
#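 Huh7 cells stably carrying a Rab9 promoter-luciferase reporter, 1500 cells per well in OP-MEM I with 10% FBS, treated with compound 24 hours at 37C. Luciferase activity read by luminescence after 10 minutes with Amplite reagent.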
# FLuc counter: counter-screen for miR-21 project: firefly luciferase inhibitors or activators; P08659; purified FLuc, Km substrates, luminescence inhibition; Potency, µM (series often up to 57.5 µM), for the others: at the top dose activity change, negative = inhibition, usual class: inhibitors; 360,000 compounds, 6.9% hits; AID 588342;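 also: plate controls were vehicle for no effect and reference inhibitor for full effect; nearly all actives have a fitted effect of over 55% in size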
# Target sequence (P08659 whole entry, looked up): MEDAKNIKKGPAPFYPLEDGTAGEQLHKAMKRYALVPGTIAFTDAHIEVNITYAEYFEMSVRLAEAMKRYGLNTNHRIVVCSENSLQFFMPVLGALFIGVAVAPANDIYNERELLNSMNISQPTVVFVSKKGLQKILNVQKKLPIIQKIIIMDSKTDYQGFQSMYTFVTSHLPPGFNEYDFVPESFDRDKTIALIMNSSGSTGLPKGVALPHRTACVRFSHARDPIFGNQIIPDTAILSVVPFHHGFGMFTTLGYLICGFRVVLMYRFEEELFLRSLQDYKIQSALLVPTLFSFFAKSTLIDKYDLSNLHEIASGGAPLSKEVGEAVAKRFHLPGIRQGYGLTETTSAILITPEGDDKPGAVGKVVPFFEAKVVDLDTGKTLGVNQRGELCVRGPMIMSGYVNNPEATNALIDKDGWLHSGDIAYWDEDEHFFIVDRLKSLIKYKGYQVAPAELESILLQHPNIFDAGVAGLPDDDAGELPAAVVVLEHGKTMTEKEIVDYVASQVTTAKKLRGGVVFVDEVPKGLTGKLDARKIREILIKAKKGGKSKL
#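 Biochemical qHTS of compounds, final roughly 60 µM downward over six points, against 10 nM purified firefly luciferase using Km concentrations of substrates (10 uM D-luciferin, 10 uM ATP) in Tris acetate pH 7.5 buffer; luminescence output.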
# uPA surface inh: inhibitors of cell surface uPA generation; cell surface uPA generation assay, qHTS; Potency, µM (doses to about 38.3 µM), for the others: at the top dose activity change, negative = inhibition, hits mostly inhibitors; 330,000 compounds, 0.31% hits; AID 540303; active = well fitted inhibition curve with a large enough effect; inconclusive = small, poorly fitted or top-dose-only effect; inactive = no such curve, though single readings can be large or run the other way; tested in mouse RAW 264.7 cells; also: % is scaled to controls: 0 for no effect and ±100 for the full control effect; nearly all actives have a fitted effect of over 55% in size
# SMN2 splice up: increases expression of the SMN2 splice variant; HEK293 SMN2-luciferase splicing reporter, luminescence, 30-36 h; Potency, µM (doses to about 46.1 µM), inactives show top-dose activity change, positive = activation, most hits filed as activators; 210,000 compounds, 2.8% hits; AID 1458; also: % of control where 0% means no effect; nearly all actives have a fitted effect of over 55% in size
#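 HEK293 cells carry an SMN2 […]–luciferase reporter in which exon 7 inclusion puts luciferase in frame. Cells were plated 10-12 h before compound addition, then incubated 30-36 h at 37C. ONE-Glo luminescence was read; sodium butyrate at 4.5 mM final served as control.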
# ELG1 genotoxic: inducers of genotoxicity in HEK293T ELG1-luciferase cells; 330,000 compounds, 1.3% hits; Potency, µM (series often up to 46 µM), inactives show at the highest dose activity change, positive = activation, hits mostly activators; HEK293T ELG1-luciferase reporter, luminescence, 16 h; also: % of control where 0% means no effect; nearly all actives have a fitted effect of over 60% in size
#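 After overnight (16 hr) compound treatment at 37 °C, ELG1-luciferase HEK293T cells were lysed with ONE-Glo; luminescence quantified 30 min later at room temperature.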
# Active calls of the source: *; ? = inconclusive; . = no result given; [ ] = dose if it differs, or a comment. Unless noted, calls follow the shape of the dose curve; as a rule, active = well fitted curve in the direction sought with a large enough effect; inconclusive = small, poorly fitted or top-dose-only effect, or another doubt; inactive = no such curve, though single readings can be large; an effect the other way counts as inactive or inconclusive. Potency is read from the fitted curve at half-maximal effect.
SMILES,NPC1 prom act,Rab9 prom act,FLuc counter,uPA surface inh,SMN2 splice up,ELG1 genotoxic
Cc1ccccc1CSc1nc2cccnc2n1Cc1ccc(C(=O)NCCc2cccs2)cc1,.,.,5.36µM*,.,.,.
CCOC(=O)C1=C(CS(=O)(=O)c2ccc(C)cc2)NC(=O)NC1c1ccc(C(C)C)cc1 (configuration not stated),.,.,4.1%,.,-48.4%,.
CCOC(=O)C1CCCN(C(=O)c2cc(Nc3ccc(OC)cc3)nc3ccccc23)C1 (configuration not stated),.,.,15.1µM*,-2.7%,-5.2%,.
CC(=O)c1c(C)[nH]c(C(=O)Nc2cccnc2)c1C,2.6%,-2.0%,-0.3%,-2.3%,21.2%,3.6%
CCCCn1c(N)c(N(CCC(C)C)C(=O)CSc2nnc(Nc3ccccc3)s2)c(=O)[nH]c1=O,-0.2%,1.5%,23.9µM*,0.4%,11.6%,7.0%
Cc1ccccc1Cn1nnc(C(=O)Nc2ccc3c(c2)OCCO3)c1N,2.82µM*,1.78µM*,3.01µM*,?,.,18.5%
O=C(Nc1ccccc1)c1ccc(CSc2ncccn2)cc1,1.12µM*,1µM*,3.38µM*,-1.5%,12.6µM*,?
Cc1cc(/C=N\NC(=O)c2cccs2)c(C)n1-c1ccc2ncccc2c1,2.82µM*,1.78µM*,1.35µM*,-8.7%,?,?
CC1CC(=O)c2cnc(Nc3cccc(C(F)(F)F)c3)nc2C1 (configuration not stated),18.6%,?,?,2.3%,-0.4%,7.0%
COc1ccc(-c2noc(-c3cc(C(C)C)[nH]n3)n2)cc1,.,.,21.3µM*,.,.,.
CCC(CC)NC(=O)Nc1ccc(F)c(Cl)c1,2.8%,-3.7%,-4.7%,-4.6%,12.6%,-11.9%
Cc1ccccc1-c1nnc(SCc2ccccc2)o1,?,?,8.49µM*,-2.6%,14.1µM*,14.6µM*
CN(Cc1ccc(Cl)s1)C(=O)CN1C(=O)N(C)C2(CCCCC2)C1=O,8.3%,26.5%,3.2%,-2.5%,.,-0.3%
COc1ccc2cc(-c3nc4ccccc4n3C)c(=O)oc2c1,2µM*,1.26µM*,5.36µM*,-5.7%,12.6µM*,?
CC(=O)c1cccc(NC(=O)C(=O)Nc2cccc3ccccc23)c1,?,2.51µM*,?,4.8%,.,15.7%
Cc1ccc(-c2nc(C#N)c(NCC3CCCO3)o2)cc1 (configuration not stated),?,?,21.3µM*,-13.3%,12.6µM*,?
CCCNC(=O)c1onc(CSc2ccc(F)cc2)c1C(=O)NCC1CC1,-2.0%,-1.9%,0.5%,1.2%,.,-0.3%
COc1ccc(C(=O)N[C@H](C(=O)Nc2nc3c(s2)CCCC3)C(C)C)cc1,-1.6%,23.2%,15.1µM*,-1.7%,?,14.7%
CCOc1ccc2nc(N(Cc3cccnc3)C(=O)c3ccc4c(c3)OCCO4)sc2c1,.,.,13.5µM*,.,.,.
O=C(NCCc1ccccc1)c1ccc2nc(-c3ccco3)c(-c3ccco3)nc2c1,0.3%,7.4%,21.3µM*,-5.0%,-2.4%,-4.0%
C=CCN1C(=O)N(CC=C)c2cccc3cccc1c23,3.7%,1.5%,-1.3%,4.1%,.,1.4%
Cc1ccc2c(c1C)NC(=O)CC2c1ccc(Cl)cc1Cl (configuration not stated),.,.,-7.7%,.,3.7%,.
N#Cc1ccccc1OCC(=O)Nc1ccc2c(c1)OCCCO2,2.24µM*,3.16µM*,16.9µM*,1.4%,.,25.9%
O=C(N[C@@H](Cc1ccccc1)C(=O)O)c1ccncc1,-4.1%,8.3%,-6.3%,2.2%,.,5.4%
CCC(Sc1nnc(-c2ccco2)n1C)C(=O)Nc1nnc(C)s1 (configuration not stated),-2.7%,-6.7%,-1.0%,-3.4%,.,2.6%
SMILES,NPC1 prom act,Rab9 prom act,FLuc counter,uPA surface inh,SMN2 splice up,ELG1 genotoxic
CCOc1ccccc1NC(=O)c1ccc(OCC)c([N+](=O)[O-])c1,0.6%,-3.7%,-1.5%,5.8%,-8.5%,3.4%
O=C(O)COc1ccccc1/C=N/NC(=O)CSc1nnc(SCc2cccc3ccccc23)s1,1.9%,-3.9%,19µM*,-2.7%,.,0.5%
COc1ccc(-n2nc(C(=O)NCC(=O)N3CCCCCC3)c3ccccc3c2=O)c(OC)c1,11.5%,14.4%,2.39µM*,.,.,?
Cc1ccccc1NC(=O)CSc1cn(CC(=O)N(C(C)C)C(C)C)c2ccccc12,.,.,3.0%,.,.,.
O=C(NCc1cccc(C(F)(F)F)c1)C1CCC(=O)N(C2CCCCCC2)C1 (configuration not stated),-5.8%,-0.1%,-1.7%,-0.8%,.,-3.2%
O=C(CC1N=C2c3ccccc3N=C(SCc3ccccc3Cl)N2C1=O)NCCc1ccccc1 (configuration not stated),.,.,0.4%,.,.,.
Cc1cc(C)n(C(C)CC(=O)NCc2ccc(N(C)C)cc2)n1 (configuration not stated),.,.,-4.8%,.,.,.
COc1ccc(NC(=O)c2ccc3nccnc3c2)cc1,3.98µM*,2µM*,26.9µM*,-1.9%,12.6µM*,?
CC(=O)N1CCc2c(sc(NC(=O)c3ccc([N+](=O)[O-])o3)c2C#N)C1,?,3.98µM*,?,-22.5%,11.2µM*,?
CC(=O)c1c(C)[nH]c(C(=O)Nc2nccs2)c1C,?,2.82µM*,23.9µM*,-14.6%,12.6µM*,?
CC(c1ccco1)N(C(=O)c1ccccc1F)c1ccccn1 (configuration not stated),-3.6%,-0.2%,-1.9%,-1.7%,6.7%,-0.9%
CCOC(=O)c1ccc(NC(=O)c2c(C)nn(-c3ccc(F)cc3)c2-n2cccc2)cc1,.,.,0.1%,.,.,.
Nc1ccccc1SCc1csc(-c2ccc(Cl)cc2)n1,?,?,13.5µM*,-4.1%,-1.5%[9.22 µM],9.5%
O=C(O)Cn1nc(N2CCN(c3ccccc3)CC2)ccc1=O,.,.,3.8%,.,8.2%,.
CCOC(=O)C1CCCN(C(=O)c2ccc3nc(-c4cccc(OC)c4)oc3c2)C1 (configuration not stated),?,?,?,-17.9%,.,?
Cc1ccc(N=Cc2c(O)c3ccccc3oc2=O)c(C)c1,-2.6%,1.3%,0.213µM*,-3.7%,.,4.1%
COCCNC(=O)Cn1nc(N2CCN(c3ccccc3OC)CC2)ccc1=O,.,.,-0.8%,.,.,.
COc1cccc(C(=O)NCc2ccc3c(c2)OCO3)c1OC,-2.2%,-0.1%,-1.9%,-5.2%,.,3.1%
COc1cc(C(=O)CC2(O)C(=O)N(Cc3ccccc3Cl)c3ccccc32)cc(OC)c1OC (configuration not stated),.,.,-1.8%,.,-10.0%,.
CCNC(=O)c1ccccc1-c1nc(-c2ccccc2Cl)no1,19.6%,7.1%,19µM*,-5.4%,-14.2%,2.7%
Cc1nc2nc(NC(=O)c3ccc(Cl)cc3)[nH]n2c(=O)c1Cc1ccccc1,.,.,?,.,23.1%,.
Cc1ccc(-c2noc(CN3CCCCC3)n2)cc1,?,?,19µM*,5.4%,?,13µM*
COc1cc(OC)c(NC(=O)c2cn(C)c(=O)c3cc(OC)c(OC)cc23)cc1Cl,.,.,-0.9%,.,5.3%,.
CCOC(=O)C1CCN(C(c2cccc(F)c2)c2c(O)cc(C)n(Cc3ccco3)c2=O)CC1 (configuration not stated),.,.,0.3%,.,.,.
COc1cc(C2CC(=O)Nc3c2c(=O)[nH]c2nc4ccccc4n32)ccc1O (configuration not stated),.,.,-11.8%,.,-6.4%,.
CCN(CC)c1ccc(/C=N/NC(=O)c2ccoc2C)c(O)c1,?,-7.3%,2.69µM*,-19.5%,.,16.4µM*

# Compound activity: PubChem BioAssay, National Center for Advancing Translational Sciences (NCATS)
